Measured values published in paper PMC7819943, “Rice protein-binding microarrays: a tool to detect cis-acting elements near promoter regions in rice”.
Over roughly 68,000 sequences, “fluorescence intensity (a.u.)” has its median near 9,100; the highest 2% begin near 16,000. Many of the other results were omitted from the sample, so the highest values are more common in it than they were.

These sequences were tested against OsWRKY34 (Oryza sativa, UniProt Q0JBA9 1-250) (assay: protein-binding microarray (RPBM); PBS, 2% BSA, 51.3 ng/ul salmon testes DNA, 50 uM zinc acetate, 200 nM TF, 25 C, 1 h; high values mean tight binding). Settings: protein: recombinant; tags: N-terminal polyhistidine and DsRed monomer fusion (pET32a); label: CyDye5-dUTP incorporated in the synthesized complementary strand; 3' TTTTT single-stranded linker to array surface; dsDNA, one strand shown.
Outline: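 The binding signal is fluorescence intensity per feature, in arbitrary units, read on an Axon 4000B scanner. Polyhistidine- and DsRed-tagged transcription factors (N-terminal fusions) from E. coli BL21-CodonPlus were purified on Ni–NTA and applied at 200 nM for 1 h at 25 °C to a double-stranded, BSA-blocked custom Agilent array in buffer with 50 µM zinc acetate.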

Chain of OsWRKY34 (Q0JBA9 entry or part of it): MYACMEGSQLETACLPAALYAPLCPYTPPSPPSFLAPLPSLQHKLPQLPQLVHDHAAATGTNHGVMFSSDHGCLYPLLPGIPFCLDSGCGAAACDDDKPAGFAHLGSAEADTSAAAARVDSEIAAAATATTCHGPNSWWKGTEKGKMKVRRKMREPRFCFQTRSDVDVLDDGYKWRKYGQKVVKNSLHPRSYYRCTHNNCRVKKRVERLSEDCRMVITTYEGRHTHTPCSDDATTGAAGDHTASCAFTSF

Sequence	binding signal
TCCGTCCCTGCAGTCACCTTATTGGTCAAATTTTAAATATCGGAGTCACCTAGTGCAG	13400 fluorescence intensity (a.u.)
TGGGACTTTATTTGCACTGGTTTTGGGAGTTGAGGGACACCGGAGTCACCTAGTGCAG	8550 fluorescence intensity (a.u.)
GCGCTCCCGTCGTTGTCTCCGCTGCTTTGTTTCTCGTCGCCGGAGTCACCTAGTGCAG	11600 fluorescence intensity (a.u.)
TAAGACGTTTTGACTTTGGTCAAACTGTTTGGTCAAAGTCCGGAGTCACCTAGTGCAG	10600 fluorescence intensity (a.u.)
CTTGGGGAAGGCGGCGGGTGTCGGGGAGGGCGAGGGTATCCGGAGTCACCTAGTGCAG	18000 fluorescence intensity (a.u.)
AGTACACACCATTTGACATCCTGATTATGTATAGTAATTTCGGAGTCACCTAGTGCAG	8350 fluorescence intensity (a.u.)
ATCGGAGACTGACTGAGTGAAGGTTGGTTGGTTCACACTTCGGAGTCACCTAGTGCAG	8750 fluorescence intensity (a.u.)
GGAGAGTAGCAGTGTGGTTGATGATGGTGTTCTTGCTACTCGGAGTCACCTAGTGCAG	9890 fluorescence intensity (a.u.)
GCTTTGGTCGGTTGGGGTGGGCTGGATGCGCCTCCGCGCTCGGAGTCACCTAGTGCAG	17800 fluorescence intensity (a.u.)
AAACATGTTTAAAAAAGTCAACGGCGTCAAACATTTAGGGCGGAGTCACCTAGTGCAG	13800 fluorescence intensity (a.u.)
CGCACGGTTGTTCTCGCCATGATCCTCCTTGCCGCTGTCACGGAGTCACCTAGTGCAG	8780 fluorescence intensity (a.u.)
ATTTGTTTGTTTTTTTAATAAATGATGTTGTTGACTTTTACGGAGTCACCTAGTGCAG	9030 fluorescence intensity (a.u.)
GCTCGGGCATCCTTTTTAAGGGCTCGGGGCGGCGGAATCACGGAGTCACCTAGTGCAG	8290 fluorescence intensity (a.u.)
TGGCTGCCGGACTTGGGAGGGACACTGGGTTGGTTGTGGGCGGAGTCACCTAGTGCAG	9440 fluorescence intensity (a.u.)
GCGGTGGCGGTTGGGGTGGCGAGTGGGGAGGAGGAGGCGGCGGAGTCACCTAGTGCAG	18900 fluorescence intensity (a.u.)
ACGCTGCCGTCTCATTTCGCTTTCGTAGAACTTGCTCCAGCGGAGTCACCTAGTGCAG	8500 fluorescence intensity (a.u.)
CTTCAAACTTTTAATTTTTCCGTCACATCGAACTTTTCTACGGAGTCACCTAGTGCAG	9760 fluorescence intensity (a.u.)
CTCTGTAATATATCATTATGACTGCTAATTCGTCTATTTTCGGAGTCACCTAGTGCAG	8080 fluorescence intensity (a.u.)
GCTTCCGCCGCCGCGTCTTCTCGCCCTCGACTCCGCTCTCCGGAGTCACCTAGTGCAG	14700 fluorescence intensity (a.u.)
TTTTACCAACTTTCTTAATACTCGTGTCCACCTAAAAAATCGGAGTCACCTAGTGCAG	8440 fluorescence intensity (a.u.)
ACTTTATTGTTTTTCTTCTTATTTTATTTCTCTGTTCTTTCGGAGTCACCTAGTGCAG	10300 fluorescence intensity (a.u.)
TTTATGTAATGCCTTAAGATCACACATTGACTTATTTTTGCGGAGTCACCTAGTGCAG	8050 fluorescence intensity (a.u.)
CACAACTTTTCGTTTTTTATATTTGCACAAATTTTTTAATCGGAGTCACCTAGTGCAG	8650 fluorescence intensity (a.u.)

Sequence	binding signal
GTTAACTTTTTAGAACATGTTTGACCGTTCGTCTTATTCACGGAGTCACCTAGTGCAG	8930 fluorescence intensity (a.u.)
TGACGCCGTTGACTTTTTCTTACATGTTTGACCATTCGTCCGGAGTCACCTAGTGCAG	36700 fluorescence intensity (a.u.)
TTAATGTATGACGCCGTTGACTTTTTAATCAACGTTTGACCGGAGTCACCTAGTGCAG	25900 fluorescence intensity (a.u.)
CTCTCGTTGTTTTTGCTCTTTTGGGTTCGCTCGGAAGATGCGGAGTCACCTAGTGCAG	8490 fluorescence intensity (a.u.)
GCCTGTTTCTCCTTCGGCTGATGATATCTGTGCTGTTTTTCGGAGTCACCTAGTGCAG	8550 fluorescence intensity (a.u.)
ATCATCACTCCATTGCCGCTGTATTTGTTGTCATCGTTTTCGGAGTCACCTAGTGCAG	11200 fluorescence intensity (a.u.)
CCAAGACCGCACCCGTATAAAGCCGCAGACCTCTCTCTCCCGGAGTCACCTAGTGCAG	10100 fluorescence intensity (a.u.)
AGTTGTTCTTCTCAGCAGGTTGCTGTCATCTTAGACTTTTCGGAGTCACCTAGTGCAG	8410 fluorescence intensity (a.u.)
ACTCCCTCCGTTTCAAAATGTTTGACACCGTTGACTTTTTCGGAGTCACCTAGTGCAG	18500 fluorescence intensity (a.u.)
TGTTTGACGCCGTTGACTTTTTAGCACATGTTTGACCGTTCGGAGTCACCTAGTGCAG	43600 fluorescence intensity (a.u.)
CCACTTTTGCAGATTGCAGGGCGCGCAGTACTGCCGACAGCGGAGTCACCTAGTGCAG	18900 fluorescence intensity (a.u.)
TGACGCCGTTAACTTTTTCTCACATATTTGACTATTTGTCCGGAGTCACCTAGTGCAG	10900 fluorescence intensity (a.u.)
TGGCGGCTCGGTGGCGGAGCTCCGGTGTGGGGTGGTGTGGCGGAGTCACCTAGTGCAG	8140 fluorescence intensity (a.u.)
TTTCGGCCCACATTCCTATCCGTTTTTGCTCGGGTGGGCTCGGAGTCACCTAGTGCAG	10900 fluorescence intensity (a.u.)
CCATATTTTAATGTATGACGCCATTGACTTTTTGTCCAACCGGAGTCACCTAGTGCAG	14500 fluorescence intensity (a.u.)
TGTGCTTCTTTTTTTAATTTCTCTCTCTGTTTGCTTCTCTCGGAGTCACCTAGTGCAG	9720 fluorescence intensity (a.u.)
ACCTGTAAACTACCGTTGGATAAAAAATAAACGTATGAGACGGAGTCACCTAGTGCAG	63600 fluorescence intensity (a.u.)
AACCTCTACTGCTCCATATATTTTCTTTCTGTCAGCCCATCGGAGTCACCTAGTGCAG	11200 fluorescence intensity (a.u.)
AGACTATCATCTTGAGCTTATTCTTCCATTTGCTCCATCTCGGAGTCACCTAGTGCAG	8950 fluorescence intensity (a.u.)
AGACGAACAGTCAAATATGTGCTAAAAAGTCAACGGTGTCCGGAGTCACCTAGTGCAG	17500 fluorescence intensity (a.u.)
TCTGTTGTGCTCTTTCGTGTGATAGATCGATTTTTTGATTCGGAGTCACCTAGTGCAG	10600 fluorescence intensity (a.u.)
AATACATTTTACCTCGATTGTTATTAGCATATTTTTTTTGCGGAGTCACCTAGTGCAG	8890 fluorescence intensity (a.u.)
AATACTCCTCTACTCATATTAGTACAATATCACAAACTTACGGAGTCACCTAGTGCAG	8250 fluorescence intensity (a.u.)
